Measurements: PubChem BioAssay AID1159580 (chemical genetic matrix, 2015)
Screen size: about 5,500 compounds; about 2,000 (36%) were called active. Roughly 18% stayed inconclusive and do not appear here. No stated cut-off is given here; in the data, active means normalized growth mostly below about 0.91 (no sharp cut-off); inconclusive means no clear call, values can overlap the other calls; inactive means mostly above about 0.92. The list shows a part of the results.

Assay: chemical genetic growth profiling, strain panel (AID 1159580);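 further: tested at 20 µM; growth read once vehicle control cultures reached saturation at 30 °C; 1 = growth at the plate median or of vehicle wells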
Conditions: S. cerevisiae deletion strains, growth OD
[1] = locus YDR150W, strain NUM1, stronger effect = lower value
[2] = locus YGR078C, strain PAC10, stronger effect = lower value
[3] = locus YHR030C, strain SLT2, stronger effect = lower value
[4] = locus YJR075W, strain HOC1, stronger effect = lower value
[5] = locus YMR307W, strain GAS1, stronger effect = lower value
[6] = locus YNL153C, strain GIM3, stronger effect = lower value
[7] = locus YNL322C, strain KRE1, stronger effect = lower value
[8] = locus YPL055C, strain LGE1, stronger effect = lower value
[9] = locus YPL241C, strain CIN2, stronger effect = lower value

Measured: normalized growth

Cn1ncc(C(=O)O/N=C(/N)c2cc(C(F)(F)F)cc(C(F)(F)F)c2)c1-n1cccc1
inactive: locus YAL013W, strain DEP1, stronger effect = lower value 1.02 | locus YBR229C, strain ROT2, stronger effect = lower value 1.01 | locus YDL101C, strain DUN1, stronger effect = lower value 1.01 | locus YDL134C, strain PPH21, stronger effect = lower value 1.02 | [1] 0.963 | locus YEL061C, strain CIN8, stronger effect = lower value 0.999 | [2] 1 | [3] 0.972 | locus YHR087W, strain rtc3, stronger effect = lower value 0.996 | locus YJR043C, strain POL32, stronger effect = lower value 0.999 | [4] 0.972 | locus YKL190W, strain CNB1, stronger effect = lower value 1.01 | locus YLR039C, strain RIC1, stronger effect = lower value 0.958 | locus YLR058C, strain SHM2 (second series), stronger effect = lower value 1 | locus YLR085C, strain ARP6, stronger effect = lower value 0.984 | locus YLR262C, strain YPT6, stronger effect = lower value 1.03 | locus YML094W, strain GIM5, stronger effect = lower value 0.988 | locus YMR219W, strain ESC1, stronger effect = lower value 1 | locus YMR263W, strain SAP30, stronger effect = lower value 0.934 | [5] 1.03 | [6] 0.996 | locus YNL298W, strain CLA4 (second series), stronger effect = lower value 1.02 | [7] 0.991 | locus YNR030W, strain Alg12, stronger effect = lower value 1.02 | locus YOL006C, strain TOP1, stronger effect = lower value 0.98 | [8] 0.88 | [9] 0.935 | locus YPR135W, strain CTF4, stronger effect = lower value 0.961

Cc1cn[nH]c1
active: locus YDR195W, strain ref2 1.16 [resistant]
inactive: locus YAL021C, strain ccr4, stronger effect = lower value 1.05 | locus YAL026C, strain drs2, stronger effect = lower value 1.02 | locus YAL030W, strain snc1, stronger effect = lower value 1.03 | locus YAL040C, strain CLN3, stronger effect = lower value 0.992 | locus YBL061C, strain skt5, stronger effect = lower value 1.02 | locus YBR009C, strain hhf1, stronger effect = lower value 1.02 | locus YBR023C, strain chs3, stronger effect = lower value 1.03 | locus YBR171W, strain sec66, stronger effect = lower value 1.04 | locus YBR231C, strain swc5, stronger effect = lower value 1.04 | locus YBR279W, strain paf1, stronger effect = lower value 1.02 | locus YCL011C, strain gbp2, stronger effect = lower value 1.02 | locus YCL016C, strain dcc1, stronger effect = lower value 1.02 | locus YCL061C, strain MRC1 (second series), stronger effect = lower value 0.99 | locus YCL069W, strain vba3, stronger effect = lower value 1.03 | locus YCR088W, strain abp1, stronger effect = lower value 1.01 | locus YDL005C, strain med2, stronger effect = lower value 1.03 | locus YDL040C, strain nat1, stronger effect = lower value 1.01 | locus YDR001C, strain nth1, stronger effect = lower value 1.01 | locus YDR069C, strain doa4, stronger effect = lower value 1.06 | locus YDR137W, strain rgp1, stronger effect = lower value 1.01 | [1] 0.986 | locus YDR159W, strain sac3, stronger effect = lower value 0.99 | locus YDR297W, strain sur2, stronger effect = lower value 1.02 | locus YDR334W, strain swr1, stronger effect = lower value 1.03 | locus YDR335W, strain msn5, stronger effect = lower value 1.02 | locus YDR363W, strain ESC2, stronger effect = lower value 1.02 | locus YDR392W, strain spt3, stronger effect = lower value 1.1 | locus YEL003W, strain gim4, stronger effect = lower value 1.02 | locus YEL037C, strain rad23, stronger effect = lower value 1.01 | locus YEL061C, strain CIN8 (second series), stronger effect = lower value 1.01 | locus YER002W, strain NOP16, stronger effect = lower value 1.01 | locus YER015W, strain faa2, stronger effect = lower value 1.02 | locus YER016W, strain bim1, stronger effect = lower value 1.01 | locus YER111C, strain swi4, stronger effect = lower value 1.02 | locus YER155C, strain BEM2 (second series), stronger effect = lower value 1.13 | locus YFR010W, strain ubp6, stronger effect = lower value 1.05 | locus YGL167C, strain pmr1, stronger effect = lower value 1.02 | locus YGL173C, strain kem1, stronger effect = lower value 1.01 | locus YGL227W, strain vid30, stronger effect = lower value 1.01 | locus YGL240W, strain doc1, stronger effect = lower value 1.05 | locus YGL253W, strain hxk2, stronger effect = lower value 1.01 | [2] 0.984 | locus YHR013C, strain ard1, stronger effect = lower value 1.1 | locus YHR027C, strain rpn1, stronger effect = lower value 1.03 | [3] 0.971 | locus YHR079C, strain IRE1, stronger effect = lower value 0.962 | locus YHR142W, strain chs7, stronger effect = lower value 1.06 | locus YJL092W, strain hpr5, stronger effect = lower value 1.02 | locus YJL095W, strain BCK1 (second series), stronger effect = lower value 1.02 | locus YJL095W, strain BCK1, stronger effect = lower value 1.03 | locus YJL115W, strain asf1, stronger effect = lower value 1.01 | locus YJL129C, strain trk1, stronger effect = lower value 1.06 | locus YJL154C, strain vps35, stronger effect = lower value 1.02 | locus YJL164C, strain tpk1, stronger effect = lower value 1.03 | locus YJL166W, strain qcr8, stronger effect = lower value 1.03 | locus YJR066W, strain TOR1, stronger effect = lower value 0.924 | [4] 1.02 | locus YKL160W, strain elf1, stronger effect = lower value 1.01 | locus YKR026C, strain gcn3, stronger effect = lower value 1.01 | locus YKR091W, strain srl3, stronger effect = lower value 1.02 | locus YLL001W, strain dnm1, stronger effect = lower value 1.02 | locus YLL026W, stronger effect = lower value 1.02 | locus YLL041C, strain sdh2, stronger effect = lower value 1.02 | locus YLR027C, strain aat2, stronger effect = lower value 1.01 | locus YLR113W, strain HOG1, stronger effect = lower value 1.02 | locus YLR221C, strain rsa3, stronger effect = lower value 1.02 | locus YLR258W, strain gsy2, stronger effect = lower value 1.03 | locus YLR262C, strain YPT6 (second series), stronger effect = lower value 1.02 | locus YLR320W, strain mms22, stronger effect = lower value 1.08 | locus YLR342W, strain FKS1, stronger effect = lower value 1.03 | locus YLR357W, strain rsc2, stronger effect = lower value 1.09 | locus YLR370C, strain arc18, stronger effect = lower value 1.03 | locus YLR384C, strain iki3, stronger effect = lower value 1.01 | locus YML120C, strain ndi1, stronger effect = lower value 1.01 | locus YMR058W, strain fet3, stronger effect = lower value 1.03 | locus YMR125W, strain sto1, stronger effect = lower value 1.03 | locus YMR129W, stronger effect = lower value 1.01 | locus YMR205C, strain PFK2, stronger effect = lower value 1.08 | locus YMR231W, strain pep5, stronger effect = lower value 1.02 | [5] 1 | locus YNL071W, strain lat1, stronger effect = lower value 1.06 | [6] 1.02 | locus YNL175C, strain NOP13, stronger effect = lower value 0.994 | locus YNL183C, strain NPR1, stronger effect = lower value 0.934 | locus YNL197C, strain WHI3, stronger effect = lower value 0.996 | locus YNL209W, strain ssb2, stronger effect = lower value 1.02 | locus YNL224C, strain SQS1, stronger effect = lower value 1.02 | locus YNL248C, strain rpa49, stronger effect = lower value 1.02 | locus YNL322C, strain KRE1 (second series), stronger effect = lower value 1.02 | [7] 0.974 | locus YNR049C, strain mso1, stronger effect = lower value 1.01 | locus YOR001W, strain rrp6, stronger effect = lower value 1.03 | locus YOR070C, strain gyp1, stronger effect = lower value 1.02 | locus YOR080W, strain dia2, stronger effect = lower value 1.04 | locus YOR083W, strain WHI5 (second series), stronger effect = lower value 1.01 | locus YOR083W, strain WHI5, stronger effect = lower value 1.02 | locus YOR106W, strain vam3, stronger effect = lower value 1.03 | locus YOR231W, strain MKK1, stronger effect = lower value 0.985 | locus YOR265W, strain rbl2, stronger effect = lower value 1.02 | locus YOR270C, strain vph1, stronger effect = lower value 1.08 | locus YOR290C, strain snf2, stronger effect = lower value 1.03 | locus YPL051W, strain arl3, stronger effect = lower value 1.02 | [8] 1.02 | locus YPL078C, strain atp4, stronger effect = lower value 1.04 | locus YPL106C, strain sse1, stronger effect = lower value 1.1 | locus YPL240C, strain hsp82, stronger effect = lower value 1.01 | [9] 0.981 | locus YPL256C, strain CLN2, stronger effect = lower value 0.938
